Screening data (PubChem)
aSyn UTR act: Activators via SNCA 5'UTR binding, MLPCN. alpha-synuclein 5'UTR reporter, activators screen. activity score, % (tested at 7.5 µM), hits read low. 300,000 compounds, 7.1% hits; in the data active = activity score below about -60%
Active calls of the source: *. These entries were drawn from the full list.

SMILES	aSyn UTR act
CN(C)c1ccc(P(=O)(Nc2ccc([N+](=O)[O-])cc2)N2CCOCC2)c(NC(=O)c2cccs2)c1 (stereo unspecified)	-66.2*
CCOc1ccc(C(=O)Nc2nc(C)c(C(=O)OC)s2)cc1	-97.4*
Cc1ccc(NC(=O)c2ccc3c(c2)OCO3)cc1Cl	-122.8*
Cc1oc(-c2ccc(Cl)cc2)nc1CS(=O)CC(=O)NCCCN1CCCC(C)C1 (stereo unspecified)	-90.9*
COc1ccc(Cn2c(SCc3cc(C)ccc3C)nc3cc(OC)c(OC)cc3c2=N)cc1	54.8
N#Cc1cc(-c2ccccc2)nn1-c1ccccc1	-67.5*
Cc1cc(C)c2cccc(NC(=S)NC(=O)c3ccccc3)c2n1	-76.4*
S=C(Nc1ccc2nsnc2c1)N1CCCC1	-133.0*
CC(=O)N(O)CCCCCNC(=O)CCC(=O)N(O)CCCCCNC(=O)CCC(=O)N(O)CCCCCN	74.6
Cc1ccc(NC(=O)c2c(C(F)(F)F)nn(C)c2SCc2cccc(C(F)(F)F)c2)cc1C	-102.4*
Cc1ccc(C(=O)N/N=C/C2=Cc3ccccc3OC2C)cc1 (stereo unspecified)	-70.9*
COc1cccc(-c2nc3ccc(C(=O)NC(C)Cc4cccnc4)cc3o2)c1 (stereo unspecified)	-129.7*
CC(C)(C)c1nnc(N/N=C/c2cc(Br)ccc2O)n(N)c1=O	115.5
N=c1oc2cc(O)ccc2cc1C(=O)Nc1ccc(Br)cc1	-172.1*
O=C(Nc1ccc2ccccc2n1)Nc1cccs1	-62.4*
CCOC(=O)c1sc(N/N=C/c2ccccc2)nc1C	-207.1*
O=C(Nc1ccc(Br)cc1)c1ccc2ncsc2c1	-127.9*
CCOc1ccccc1C1CC(=O)Nc2cc3c(cc21)OCO3 (stereo unspecified)	66.1
CCCc1nnc(NC(=O)c2c(O)c3c([nH]c2=O)CCCC3)s1	-75.0*
COc1cc2c(cc1OC)CN(c1ncccc1[N+](=O)[O-])CC2	-88.2*
COc1ccc(Nc2cc(C)c3ccccc3n2)cc1	-100.9*
COCCCN1CN=C(Nc2nc3ccccc3o2)NC1	-81.7*
COc1ccc(/C=C/c2nc(-c3ccccc3O)n[nH]2)cc1OC	-131.9*
Cn1cnnc1SCC(=O)Nc1ccc2nc(SCc3ccccc3)sc2c1	-142.1*
C(=N\Nc1ncnc2ccccc12)/c1ccccc1	-212.4*
SMILES	aSyn UTR act
COc1ccc(-c2csc(-c3cccnc3)n2)cc1C	-243.4*
C/C(=N\NC(=O)c1c(C)nc2ccccn12)c1ccc(O)cc1O	83.5
C/C(=N\NC(=O)c1ccccc1)c1ccc(N2CCCCC2)cc1	-86.3*
O=C(Nc1cccc([N+](=O)[O-])c1)Nc1ccc2c(c1)CCC2	-105.0*
COc1ccc(Nc2ccc3c(c2)=NC2(CCCCC2)[N+]=3[O-])cc1	-87.0*
COc1cccc(NC(=O)c2cccs2)c1	-155.2*
Cc1ccc(/C=C/C(=O)Nc2nc3ccccc3[nH]2)cc1	-185.7*
O=C(COc1ccc(Cc2ccccc2)cc1)c1ccc(F)cc1	-71.8*
CC(C)N(Cc1nccn1C)C(=O)CCc1nnc(CCCc2ccccc2)o1	-119.9*
C/C(=N\NC(=O)c1ccn[nH]1)c1cn(C)nc1C	-97.9*
CCN(CC)C(=O)CSc1ncnc2sc(-c3ccccc3)cc12	-168.5*
NC(=O)c1cc2ccccc2o/c1=N/NC(=O)c1cccs1	-63.4*
CC1CCCN(C(=S)Nc2ccc(Nc3ccccc3)cc2)C1 (stereo unspecified)	-123.2*
COc1ccc(C(=O)NNC(=S)NC(=O)C(C)(C)C)cc1	59.7
CN(C)c1ccc(NC(=O)/C=C/c2c(Cl)cccc2Cl)cc1	-80.1*
O=C(/C=C/c1cccs1)N1CCCCC1	-91.8*
NC(=O)CSCc1nc2ccccc2s1	-64.7*
C/C(N)=C(/C#N)C(=O)COC(=O)c1cccc2ccccc12	-62.5*
Fc1cc(Br)ccc1NC(=S)NCCc1ccccc1	-118.6*
CC(C)(C)c1ccc(C(=O)NC(=S)Nn2cnnc2)cc1	-76.3*
O=C(COc1ccc(F)cc1)Nc1nccs1	-90.8*
C#CCN1C(=O)S/C(=C/c2cc(C)n(CC)c2C)C1=O	-193.2*
O=C(N/N=C/c1ccc(Cl)cc1Cl)c1cccc(F)c1	-212.5*
CCOC(=O)C(C)N1C(=O)S/C(=C/c2cc(C)n(-c3ccccn3)c2C)C1=O (stereo unspecified)	-143.0*
CCCN1CCC(=O)N([C@H](CSc2ccc(C)cc2)c2ccccc2)CC1	-181.0*
SMILES	aSyn UTR act
Cc1cc(NC(=O)CCSc2ccccc2)ccc1Br	-61.6*
COc1ccc(C2=NN(C(N)=S)C(c3ccco3)C2)cc1 (stereo unspecified)	-86.5*
COc1ccc(C(=O)Nc2ccc(C)cn2)c(OC)c1	115.5
O=C(CCCN1C(=O)/C(=C/c2ccc3c(c2)OCO3)SC1=S)Nc1ccc(C(=O)O)cc1	101.6
CC(=O)c1ccc2noc(-c3cccc(C)c3)c2c1	-99.1*
CCOC(=O)c1ccc(NC(=O)C2CC3CCC2C3)cc1 (stereo unspecified)	-128.2*
O=C(Nc1ccc2c(c1)OCO2)c1ccc2nc[nH]c2c1	-112.4*
COCCNc1oc(-c2ccc(C)cc2)nc1C#N	-107.5*
